NADH enzymes: inhibitors of PK/LDH coupling enzymes, profiling panel, artefact control, biochemical, MLSMR library; 65,000 tested, 0.02% active; coupled PK/LDH NADH assays, four targets; IC50, µM (top dose mostly 10 µM);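 active = single-dose screening hits from any of four coupled enzyme assays that gave an IC50 when retested across doses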;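 also: the DPM-DC format reads NADH fluorescence rather than 340 nm absorbance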
DPM-DC inhibit: S. pneumoniae DPM-DC inhibitors, primary screen, biochemical, PK/LDH-coupled NADH fluorescence; diphosphomevalonate decarboxylase (Streptococcus pneumoniae D39); purified DPM-DC; calls only at 10 µM; 65,000 tested, 0.49% active; AID 556, 2006;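 active = the 320 compounds with the highest percent inhibition in the single-dose primary screen, excluding strongly autofluorescent ones, cut at about 32% in these data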;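 also: kinetic rate of NADH fluorescence loss reporting ADP formed by the decarboxylase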
Fluor 339 460: intrinsic fluorescence of library compounds, ex339/em460 – biochemical, MLSMR library, data from DPM-DC assay, artefact control, profiling panel. fluorescence fold increase at 10 µM. 65,000 tested, 5.5% active. compound autofluorescence, ex339/em460 nm, NADH buffer; active compounds read high; 1 = no-compound wells, NADH background. AID 709, 2007;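 active = at 10 µM, mean starting fluorescence two-fold or more over control wells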;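 also: signal is the first read of a kinetic run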
Spn MK inh: S. pneumoniae MK inhibitors, primary screen, biochemical, PK/LDH-coupled NADH absorbance | AID 555, 2006 | purified MK, PK/LDH-coupled NADH absorbance 340 nm | mevalonate kinase [Streptococcus pneumoniae D39] | inhibition, % at 10 µM | 65,000 tested, 0.48% active;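 active = ranked among the strongest by inhibition in the single 10 µM screen, a fixed top-ranked set picked for dose follow-up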
A340 absorber: compound light absorbance at 340 nm, profiling panel, artefact control, biochemical, MLSMR library, data from PS, PMK, MK assays; compound absorbance at 340 nm, fold over control; fold change at 10 µM; 65,000 tested, under 10 active;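 active = at 10 µM dose, initial 340 nm absorbance at least 2 fold that of control wells; inactive = change under 2 fold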;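 also: initial absorbance extrapolated from kinetic A340 decline of NADH oxidation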
Spn PMK inh: S. pneumoniae PMK inhibitors, primary screen, biochemical, mevalonate pathway, pilot trial included. phosphomevalonate kinase (Streptococcus pneumoniae D39). purified PMK, PK/LDH-coupled NADH absorbance 340 nm. inhibition, % at 10 µM. 65,000 tested, 0.49% active. AID 539, 2006;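 active = top-ranked compounds by inhibition in the single 10 µM screen, taking a fixed number of the strongest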
Numbers stand for hits; [ ] = dose if it differs, or a comment. Sampled rows, rich in hits. Any-hit rate of the full collection: about 6.3%.

O=C(O)c1ccc(S(=O)(=O)c2ccc3c(c2)C(=O)N(Cc2ccco2)C3=O)cc1 was read as NADH enzymes inactive, DPM-DC inhibit inactive, Fluor 339 460 inactive, Spn MK inh inactive, A340 absorber inactive and Spn PMK inh inactive.
Screening COC(=O)Cn1ncc2c(C)n(Cc3ccccc3)c(C)c2c1=O returned NADH enzymes inactive, DPM-DC inhibit inactive, Fluor 339 460 inactive, Spn MK inh inactive, A340 absorber inactive and Spn PMK inh inactive.
Screening CCN(CC)C(=O)c1sc2nc(-c3ccccn3)[nH]c(=O)c2c1C returned NADH enzymes inactive, DPM-DC inhibit active, Fluor 339 460 3.4, Spn MK inh inactive, A340 absorber inactive and Spn PMK inh inactive.
`Clc1ccc(-c2nn3c(-c4ccccn4)nnc3s2)c(Cl)c1` gave NADH enzymes inactive, DPM-DC inhibit inactive, Fluor 339 460 inactive, Spn MK inh inactive, A340 absorber inactive and Spn PMK inh inactive.
Screening O=C(Nc1cccc2c1C(=O)NC2=O)c1ccc(S(=O)(=O)N2CCCC2)cc1 returned NADH enzymes inactive, DPM-DC inhibit inactive, Fluor 339 460 2.3, Spn MK inh inactive, A340 absorber inactive and Spn PMK inh inactive.
For COCCCn1c(=NC(=O)c2ccncc2)c(C#N)cc2c(=O)n3cccc(C)c3nc21 the results were NADH enzymes inactive, Fluor 339 460 3.9, Spn MK inh inactive, A340 absorber inactive and Spn PMK inh inactive.
For COc1ccc(-c2nc3n(n2)C(c2ccccc2)C2=C(CCCC2=O)N3)cc1OC (configuration not stated) the results were NADH enzymes inactive, DPM-DC inhibit inactive, Fluor 339 460 inactive, A340 absorber inactive and Spn PMK inh inactive.
Screening Cc1ccc(-n2c(Cc3cccn3C)nnc2SCC(=O)NCc2ccc3c(c2)OCO3)cc1 returned NADH enzymes inactive, DPM-DC inhibit inactive, Fluor 339 460 inactive, Spn MK inh inactive, A340 absorber inactive and Spn PMK inh inactive.
For c1ccc(-c2cnc(-c3cccnc3)o2)cc1 the results were NADH enzymes inactive, Fluor 339 460 2.1, Spn MK inh inactive, A340 absorber inactive and Spn PMK inh inactive.
For Cc1cc(NC(=O)c2cc(-c3ccncc3)nc3c(C)cccc23)no1 the results were NADH enzymes inactive, DPM-DC inhibit inactive, Fluor 339 460 2.7, Spn MK inh inactive, A340 absorber inactive and Spn PMK inh inactive.
Screening COc1ccccc1N1CCN(c2nc(N)c(C#N)c(CC#N)c2C#N)CC1 returned NADH enzymes inactive, DPM-DC inhibit inactive, Fluor 339 460 inactive, Spn MK inh inactive, A340 absorber inactive and Spn PMK inh inactive.
CC1CN(c2oc(-c3ccco3)nc2C#N)CC(C)O1 (configuration not stated) was read as NADH enzymes inactive, Fluor 339 460 3.8, Spn MK inh inactive, A340 absorber inactive and Spn PMK inh inactive.
Screening COc1ccc(C(=O)Nc2ccc(S(=O)(=O)N3CCCCC3)cc2)cc1OC returned NADH enzymes inactive, DPM-DC inhibit inactive, Fluor 339 460 inactive, Spn MK inh inactive, A340 absorber inactive and Spn PMK inh inactive.
COc1cc(OC)c(C2CC(=O)N3CN(c4ccccc4)CSC3=C2C#N)cc1OC (configuration not stated) was read as NADH enzymes inactive, DPM-DC inhibit inactive, Fluor 339 460 inactive, Spn MK inh 64, A340 absorber inactive and Spn PMK inh inactive.
Screening CCCN1CCN(C(c2cc3cc(OCC)ccc3[nH]c2=O)c2nnnn2C2CCCCC2)CC1 (configuration not stated) returned NADH enzymes inactive, Fluor 339 460 4.3, Spn MK inh inactive, A340 absorber inactive and Spn PMK inh inactive.
COc1cc(Cl)ccc1NC(=O)COc1ccccc1C(=O)N1CCN(c2ccc(O)cc2)CC1 was read as NADH enzymes inactive, DPM-DC inhibit inactive, Fluor 339 460 inactive, Spn MK inh inactive, A340 absorber inactive and Spn PMK inh inactive.
Cc1cccn2c(=O)c(C=Nc3ccc(Cl)cc3)c(NCCO)nc12 was read as NADH enzymes inactive, DPM-DC inhibit inactive, Fluor 339 460 2.72, Spn MK inh inactive, A340 absorber inactive and Spn PMK inh inactive.
Screening CCOC(=O)c1sc(C)c2c1NC1(CCCCC1)NC2=O returned NADH enzymes inactive, Fluor 339 460 3.9, Spn MK inh inactive, A340 absorber inactive and Spn PMK inh inactive.
Screening Cc1cc(=O)oc2cc(OCC(=O)N3CCc4ccccc4C3)ccc12 returned NADH enzymes inactive, DPM-DC inhibit inactive, Fluor 339 460 inactive, Spn MK inh inactive, A340 absorber inactive and Spn PMK inh inactive.
Screening CCCn1nnnc1SCC(=O)NCc1ccc2c(c1)OCO2 returned NADH enzymes inactive, DPM-DC inhibit inactive, Fluor 339 460 inactive, Spn MK inh inactive, A340 absorber inactive and Spn PMK inh inactive.
CC(C)OC(=O)c1c(NC(=O)c2cccs2)sc2c1CCCC2 was read as NADH enzymes inactive, Fluor 339 460 2.2, Spn MK inh inactive, A340 absorber inactive and Spn PMK inh inactive.
Screening COc1cccc(Cn2c(N)c(C#N)c3nc4ccccc4nc32)c1OC returned NADH enzymes inactive, Fluor 339 460 3.43, Spn MK inh inactive, A340 absorber inactive and Spn PMK inh inactive.
Screening COc1ccc2[nH]c(=O)c(CN(C(=O)c3ccccn3)C3CCCCC3)cc2c1 returned NADH enzymes inactive, DPM-DC inhibit inactive, Fluor 339 460 2.85, Spn MK inh inactive, A340 absorber inactive and Spn PMK inh inactive.
For CCOC(=O)NC(NCC(O)c1ccccc1)(C(F)(F)F)C(F)(F)F (configuration not stated) the results were NADH enzymes inactive, DPM-DC inhibit inactive, Fluor 339 460 inactive, Spn MK inh inactive, A340 absorber inactive and Spn PMK inh inactive.
`O=C(O)C1CC=CCC1C(=O)Nc1cccc(C(=O)N2CCCCC2)c1` (configuration not stated) gave NADH enzymes inactive, DPM-DC inhibit inactive, Fluor 339 460 inactive, Spn MK inh inactive, A340 absorber inactive and Spn PMK inh inactive.
`O=C(CCOc1ccccc1)NCC(c1ccco1)N1CCCCC1` (configuration not stated) gave NADH enzymes inactive, DPM-DC inhibit inactive, Fluor 339 460 inactive, Spn MK inh inactive, A340 absorber inactive and Spn PMK inh inactive.
COc1ccccc1CNCc1cc(OC)c(OC)cc1OC was read as NADH enzymes inactive, DPM-DC inhibit inactive, Fluor 339 460 inactive, Spn MK inh 53, A340 absorber inactive and Spn PMK inh inactive.
Screening C=CCn1c(NC(=O)c2ccccc2)c(C#N)c2nc3ccccc3nc21 returned NADH enzymes inactive, Fluor 339 460 2.1, Spn MK inh inactive, A340 absorber inactive and Spn PMK inh inactive.
For CCOC(=O)N1CCN(C(=O)c2cn(C)c(=O)c3c2c2ccccc2n3C)CC1 the results were NADH enzymes inactive, DPM-DC inhibit inactive, Fluor 339 460 3.5, Spn MK inh inactive, A340 absorber inactive and Spn PMK inh inactive.

Bioassay records as filed in PubChem BioAssay.
